{"source": "PubChem BioAssay AID1159580", "about": "(chemical genetic matrix, 2015)", "assay": "chemical genetic growth profiling, strain panel (AID 1159580);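 note: tested at 20 µM; growth read once vehicle control cultures reached saturation at 30 °C; 1 = growth at the plate median or of vehicle wells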", "conditions": "S. cerevisiae deletion strains, growth OD", "note": "Hit rate of the full screen: of about 5,500 compounds, about 2,000 (36%) were called active. About 18% were inconclusive and are not listed. The list shows a part of the results. A number with no mark means an inactive call. Cut-off read from the data, not from the text of the source: active = normalized growth mostly below about 0.91 (no sharp cut-off); inconclusive = no clear call, values can overlap the other calls; inactive = mostly above about 0.92."}
{"smiles": "Clc1ccc(C(OCCN2CCCCC2)c2ccccc2)cc1", "note": "(stereo not drawn)", "values": [{"measurement": "normalized growth", "setting": "locus YAL013W, strain DEP1, stronger effect = lower value", "value": 1}, {"measurement": "normalized growth", "setting": "locus YAL021C, strain ccr4, stronger effect = lower value", "value": 0.954}, {"measurement": "normalized growth", "setting": "locus YAL026C, strain drs2, stronger effect = lower value", "value": 1.02}, {"measurement": "normalized growth", "setting": "locus YAL030W, strain snc1, stronger effect = lower value", "value": 1.01}, {"measurement": "normalized growth", "setting": "locus YBL061C, strain skt5, stronger effect = lower value", "value": 1.02}, {"measurement": "normalized growth", "setting": "locus YBR009C, strain hhf1, stronger effect = lower value", "value": 1}, {"measurement": "normalized growth", "setting": "locus YBR021W, strain FUR4, stronger effect = lower value", "value": "0.833 (active)"}, {"measurement": "normalized growth", "setting": "locus YBR023C, strain chs3, stronger effect = lower value", "value": 1.02}, {"measurement": "normalized growth", "setting": "locus YBR171W, strain sec66, stronger effect = lower value", "value": 1.02}, {"measurement": "normalized growth", "setting": "locus YBR229C, strain ROT2, stronger effect = lower value", "value": 0.999}, {"measurement": "normalized growth", "setting": "locus YBR231C, strain swc5, stronger effect = lower value", "value": 1.01}, {"measurement": "normalized growth", "setting": "locus YBR279W, strain paf1, stronger effect = lower value", "value": 1.02}, {"measurement": "normalized growth", "setting": "locus YCL011C, strain gbp2, stronger effect = lower value", "value": 1.03}, {"measurement": "normalized growth", "setting": "locus YCL016C, strain dcc1, stronger effect = lower value", "value": 1.03}, {"measurement": "normalized growth", "setting": "locus YCL029C, strain bik1, stronger effect = lower value", "value": 1.01}, {"measurement": "normalized growth", "setting": "locus YCL061C, strain MRC1, stronger effect = lower value", "value": 1.02}, {"measurement": "normalized growth", "setting": "locus YCL069W, strain vba3, stronger effect = lower value", "value": 1.02}, {"measurement": "normalized growth", "setting": "locus YCR088W, strain abp1, stronger effect = lower value", "value": 1.02}, {"measurement": "normalized growth", "setting": "locus YDL005C, strain med2, stronger effect = lower value", "value": 1.01}, {"measurement": "normalized growth", "setting": "locus YDL035C, strain GPR1, stronger effect = lower value", "value": 0.986}, {"measurement": "normalized growth", "setting": "locus YDL040C, strain nat1, stronger effect = lower value", "value": 1.02}, {"measurement": "normalized growth", "setting": "locus YDL074C, strain BRE1, stronger effect = lower value", "value": 0.947}, {"measurement": "normalized growth", "setting": "locus YDL101C, strain DUN1, stronger effect = lower value", "value": 1}, {"measurement": "normalized growth", "setting": "locus YDL134C, strain PPH21, stronger effect = lower value", "value": 0.995}, {"measurement": "normalized growth", "setting": "locus YDL185W, strain tfp1, stronger effect = lower value", "value": 1}, {"measurement": "normalized growth", "setting": "locus YDL192W, strain arf1, stronger effect = lower value", "value": 1.01}, {"measurement": "normalized growth", "setting": "locus YDR001C, strain nth1, stronger effect = lower value", "value": 1.02}, {"measurement": "normalized growth", "setting": "locus YDR069C, strain doa4, stronger effect = lower value", "value": 0.969}, {"measurement": "normalized growth", "setting": "locus YDR101C, strain arx1, stronger effect = lower value", "value": 0.982}, {"measurement": "normalized growth", "setting": "locus YDR137W, strain rgp1, stronger effect = lower value", "value": "1.21 [resistant] (active)"}, {"measurement": "normalized growth", "setting": "locus YDR150W, strain NUM1, stronger effect = lower value", "value": 1.01}, {"measurement": "normalized growth", "setting": "locus YDR159W, strain sac3, stronger effect = lower value", "value": 1.03}, {"measurement": "normalized growth", "setting": "locus YDR162C, strain NBP2, stronger effect = lower value", "value": 0.993}, {"measurement": "normalized growth", "setting": "locus YDR195W, strain ref2", "value": 1.07}, {"measurement": "normalized growth", "setting": "locus YDR297W, strain sur2, stronger effect = lower value", "value": 1.03}, {"measurement": "normalized growth", "setting": "locus YDR318W, strain mcm21, stronger effect = lower value", "value": 0.983}, {"measurement": "normalized growth", "setting": "locus YDR334W, strain swr1, stronger effect = lower value", "value": 1.03}, {"measurement": "normalized growth", "setting": "locus YDR335W, strain msn5, stronger effect = lower value", "value": 1.03}, {"measurement": "normalized growth", "setting": "locus YDR388W, stronger effect = lower value", "value": "0.924 (active)"}, {"measurement": "normalized growth", "setting": "locus YDR392W, strain spt3, stronger effect = lower value", "value": 1.04}, {"measurement": "normalized growth", "setting": "locus YDR502C, strain sam2, stronger effect = lower value", "value": 0.983}, {"measurement": "normalized growth", "setting": "locus YEL003W, strain gim4, stronger effect = lower value", "value": 1.01}, {"measurement": "normalized growth", "setting": "locus YEL037C, strain rad23, stronger effect = lower value", "value": 1.02}, {"measurement": "normalized growth", "setting": "locus YEL061C, strain CIN8 (second series), stronger effect = lower value", "value": 1.03}, {"measurement": "normalized growth", "setting": "locus YEL061C, strain CIN8, stronger effect = lower value", "value": 1.01}, {"measurement": "normalized growth", "setting": "locus YER015W, strain faa2, stronger effect = lower value", "value": 1.02}, {"measurement": "normalized growth", "setting": "locus YER016W, strain bim1, stronger effect = lower value", "value": 1.02}, {"measurement": "normalized growth", "setting": "locus YER110C, stronger effect = lower value", "value": 1}, {"measurement": "normalized growth", "setting": "locus YER111C, strain swi4, stronger effect = lower value", "value": 1.01}, {"measurement": "normalized growth", "setting": "locus YER155C, strain BEM2 (second series), stronger effect = lower value", "value": 1.01}, {"measurement": "normalized growth", "setting": "locus YER155C, strain BEM2, stronger effect = lower value", "value": 1}, {"measurement": "normalized growth", "setting": "locus YER167W, strain BCK2, stronger effect = lower value", "value": 0.998}, {"measurement": "normalized growth", "setting": "locus YFR010W, strain ubp6, stronger effect = lower value", "value": 0.986}, {"measurement": "normalized growth", "setting": "locus YGL078C, strain dbp3, stronger effect = lower value", "value": 0.99}, {"measurement": "normalized growth", "setting": "locus YGL086W, strain mad1, stronger effect = lower value", "value": 0.974}, {"measurement": "normalized growth", "setting": "locus YGL167C, strain pmr1, stronger effect = lower value", "value": 1.02}, {"measurement": "normalized growth", "setting": "locus YGL173C, strain kem1, stronger effect = lower value", "value": 1.01}, {"measurement": "normalized growth", "setting": "locus YGL227W, strain vid30, stronger effect = lower value", "value": 1.02}, {"measurement": "normalized growth", "setting": "locus YGL240W, strain doc1, stronger effect = lower value", "value": 1.02}, {"measurement": "normalized growth", "setting": "locus YGL248W, strain PDE1, stronger effect = lower value", "value": 0.99}, {"measurement": "normalized growth", "setting": "locus YGL253W, strain hxk2, stronger effect = lower value", "value": 1.02}, {"measurement": "normalized growth", "setting": "locus YGR078C, strain PAC10, stronger effect = lower value", "value": 0.977}, {"measurement": "normalized growth", "setting": "locus YGR135W, strain pre9, stronger effect = lower value", "value": 0.951}, {"measurement": "normalized growth", "setting": "locus YGR229C, strain SMI1, stronger effect = lower value", "value": 0.901}, {"measurement": "normalized growth", "setting": "locus YGR252W, strain gcn5, stronger effect = lower value", "value": 0.888}, {"measurement": "normalized growth", "setting": "locus YHR013C, strain ard1, stronger effect = lower value", "value": 0.895}, {"measurement": "normalized growth", "setting": "locus YHR027C, strain rpn1, stronger effect = lower value", "value": 1.03}, {"measurement": "normalized growth", "setting": "locus YHR030C, strain SLT2, stronger effect = lower value", "value": 1}, {"measurement": "normalized growth", "setting": "locus YHR079C, strain IRE1 (second series), stronger effect = lower value", "value": 0.994}, {"measurement": "normalized growth", "setting": "locus YHR094C, strain hxt1, stronger effect = lower value", "value": 0.997}, {"measurement": "normalized growth", "setting": "locus YHR129C, strain ARP1, stronger effect = lower value", "value": 1}, {"measurement": "normalized growth", "setting": "locus YHR142W, strain chs7, stronger effect = lower value", "value": 1.01}, {"measurement": "normalized growth", "setting": "locus YHR200W, strain rpn10, stronger effect = lower value", "value": 0.989}, {"measurement": "normalized growth", "setting": "locus YIL066C, strain RNR3, stronger effect = lower value", "value": 0.988}, {"measurement": "normalized growth", "setting": "locus YIL073C, strain SPO22, stronger effect = lower value", "value": 1.12}, {"measurement": "normalized growth", "setting": "locus YIL125W, strain kgd1, stronger effect = lower value", "value": 1}, {"measurement": "normalized growth", "setting": "locus YIR030C, strain dcg1, stronger effect = lower value", "value": 0.996}, {"measurement": "normalized growth", "setting": "locus YJL092W, strain hpr5, stronger effect = lower value", "value": 1.02}, {"measurement": "normalized growth", "setting": "locus YJL095W, strain BCK1 (second series), stronger effect = lower value", "value": 1.03}, {"measurement": "normalized growth", "setting": "locus YJL095W, strain BCK1, stronger effect = lower value", "value": 0.913}, {"measurement": "normalized growth", "setting": "locus YJL115W, strain asf1, stronger effect = lower value", "value": 1.02}, {"measurement": "normalized growth", "setting": "locus YJL129C, strain trk1, stronger effect = lower value", "value": 1.04}, {"measurement": "normalized growth", "setting": "locus YJL134W, strain LCB3, stronger effect = lower value", "value": 1}, {"measurement": "normalized growth", "setting": "locus YJL154C, strain vps35, stronger effect = lower value", "value": 1.01}, {"measurement": "normalized growth", "setting": "locus YJL164C, strain tpk1, stronger effect = lower value", "value": 1.02}, {"measurement": "normalized growth", "setting": "locus YJL166W, strain qcr8, stronger effect = lower value", "value": 1.01}, {"measurement": "normalized growth", "setting": "locus YJL168C, strain set2, stronger effect = lower value", "value": 1}, {"measurement": "normalized growth", "setting": "locus YJL187C, strain SWE1 (second series), stronger effect = lower value", "value": 0.983}]}
